This note sets out measurements from PubChem BioAssay (NCI).

About 83,000 compounds went through this panel and 20% of them were active in at least one assay; those are over-represented in the sample as a whole.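 In brief: 96-well plates, 48 h treatment, single concentration, percent growth endpoint.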 A number with no mark means an inactive call. Active and inactive are the calls of the source. The calls were made as follows: active = growth percent below 10; inactive = the rest.

Some test systems named below: NCI-H23 lung; NCI-H226 lung; NCI-H322M lung; HOP-62 NSCLC; NCI-H460 lung; HOP-92 NSCLC; NCI-H522 lung; A549/ATCC NSCLC; 786-0 renal; COLO 205 colon.
Holding throughout (assay): NCI-60 one-dose screen, 48 h (100 = growth as untreated, 0 = no growth, -100 = all killed)
Holding throughout (conditions): 10 µM unless noted

On to `CCCCCC#CC(=O)O`, for which the growth was 109% in the assay with NCI-H23 lung; 107% in the assay on NCI-H226 lung; 98.7% in the assay with NCI-H322M lung; 98.2% with HOP-62 NSCLC; 110% with NCI-H460 lung; 83.6% with HOP-92 NSCLC. In addition, the growth in the assay on NCI-H522 lung is 90.6%; with A549/ATCC NSCLC, 97%; in the assay on 786-0 renal, 99%; in the assay with COLO 205 colon it was 107%.

For the molecule `O=C(NCc1ccccc1)c1cccc([N+](=O)[O-])c1`, the growth with NCI-H23 lung is 110%; in the assay with NCI-H226 lung, 105%; in the assay with NCI-H322M lung it was 96.7%; with HOP-62 NSCLC, 94.6%; in the assay with NCI-H460 lung, 103%; in the assay with HOP-92 NSCLC, 77.8%. The growth in the assay with NCI-H522 lung was 84.1%; in the assay on A549/ATCC NSCLC, 88.2%; in the assay on 786-0 renal, 94.9%; in the assay with COLO 205 colon it was 116%.

For `Nc1ccc2c(c1)Cc1cc(N)c(N)cc1-2`, the growth with NCI-H23 lung was 86.2%; in the assay on NCI-H226 lung, 95.4%; with NCI-H322M lung it was 92%; in the assay with HOP-62 NSCLC, 95%; in the assay on NCI-H460 lung it was 95.9%; in the assay with HOP-92 NSCLC, 101%. In addition, the growth in the assay with NCI-H522 lung is 74.6%; with A549/ATCC NSCLC it was 77.9%; with 786-0 renal it was 107%.

Turning to `OCC1OC(n2ccc3c2ncn2ncnc32)C(O)C1O` (stereo not drawn), the growth in the assay with NCI-H23 lung was 35.8%; in the assay on NCI-H226 lung, 25.1%; with NCI-H322M lung it was 38.4%; with HOP-62 NSCLC it was 37.3%; in the assay with NCI-H460 lung it was 26.5%; in the assay with HOP-92 NSCLC, -0.422% (active). For the same molecule, the growth in the assay with NCI-H522 lung is 82.7%; in the assay on A549/ATCC NSCLC, 50.6%; in the assay with 786-0 renal, 31.9%.

Turning to `COc1cccc2c1Cc1ccccc1-2`, the growth with NCI-H23 lung was 94.9%; in the assay on NCI-H226 lung it was 94.4%; in the assay with NCI-H322M lung it was 114%; with HOP-62 NSCLC it was 113%; with NCI-H460 lung, 110%; in the assay with HOP-92 NSCLC it was 106%. Besides, the growth in the assay with NCI-H522 lung is 103%; in the assay on A549/ATCC NSCLC, 107%; with 786-0 renal, 110%.

For the molecule `CCCCNC(=O)c1ccc(OCC)cc1`, the growth was 101% in the assay on NCI-H23 lung; 96% with NCI-H226 lung; 102% with NCI-H322M lung; 101% in the assay with HOP-62 NSCLC; 103% in the assay with NCI-H460 lung; 93.1% with HOP-92 NSCLC. Further, the growth is 95.6% in the assay with NCI-H522 lung, 98.6% in the assay on A549/ATCC NSCLC, 98.3% in the assay with 786-0 renal and 106% in the assay with COLO 205 colon.

Turning to `CCCC(=O)CC(=O)c1ccccc1`, the growth in the assay with NCI-H23 lung is 96%; in the assay on NCI-H226 lung it was 91.7%; in the assay with NCI-H322M lung, 95.1%; in the assay with HOP-62 NSCLC, 92.8%; with NCI-H460 lung, 106%; in the assay on HOP-92 NSCLC, 95.6%. Further, the growth with NCI-H522 lung is 78.1%; with A549/ATCC NSCLC it was 97.9%; in the assay with 786-0 renal, 103%.

As to `CC(C)(N)CO[C@H]1C[C@H]2CC[C@@]1(C)C2(C)C`, the growth with NCI-H23 lung is 94.7%; with NCI-H226 lung, 88.5%; with NCI-H322M lung it was 96.5%; in the assay with HOP-62 NSCLC, 106%; in the assay with NCI-H460 lung, 97.8%; with HOP-92 NSCLC, 89.2%. Besides, the growth was 92.4% with NCI-H522 lung, 96.8% in the assay on A549/ATCC NSCLC and 97.6% in the assay with 786-0 renal.

As to `CC(=O)Nc1ccc(C(=O)c2ccc(S(=O)(=O)Nc3ccccc3)cc2)cc1`, the growth with NCI-H23 lung was 231%; in the assay on NCI-H226 lung, 102%; in the assay on NCI-H322M lung, 73.2%; in the assay on HOP-62 NSCLC, 100%; in the assay with NCI-H460 lung, 97.8%; in the assay with HOP-92 NSCLC, 74.2%. In addition, the growth in the assay with NCI-H522 lung was 84.4%; in the assay with A549/ATCC NSCLC, 81.3%; in the assay on 786-0 renal, 156%.

For `Cc1ccc2nc(-c3ccc(N=Cc4ccccc4O)cc3)sc2c1`, the growth in the assay with NCI-H23 lung is 84.4%; in the assay with NCI-H226 lung, 70.7%; with NCI-H322M lung it was 82.8%; in the assay on HOP-62 NSCLC, 77.9%; in the assay on NCI-H460 lung, 104%; with HOP-92 NSCLC, 78.1%. The growth with NCI-H522 lung is 61.3%; in the assay on A549/ATCC NSCLC, 71.9%; in the assay with 786-0 renal, 77.5%.

For the molecule `O=S(=O)(O)C(C(I)I)S(=O)(=O)O`, the growth in the assay with NCI-H23 lung was 95.4%; with NCI-H226 lung, 98.7%; in the assay with NCI-H322M lung, 107%; in the assay on HOP-62 NSCLC, 109%; in the assay on NCI-H460 lung it was 105%; with HOP-92 NSCLC, 106%. The growth was 108% with NCI-H522 lung, 104% in the assay on A549/ATCC NSCLC and 110% in the assay on 786-0 renal.

Regarding `FC(F)(F)c1cc(NC2=NCCN=C(Nc3cc(C(F)(F)F)cc(C(F)(F)F)c3)SS2)cc(C(F)(F)F)c1`, the growth in the assay with NCI-H23 lung is 47.2%; in the assay on NCI-H226 lung, 67.9%; in the assay on NCI-H322M lung it was 90.1%; with HOP-62 NSCLC, 74.8%; in the assay with NCI-H460 lung, 40%; in the assay on HOP-92 NSCLC it was 0.524% (active). Also, the growth with NCI-H522 lung was 13.1%; with A549/ATCC NSCLC it was 49.1%; in the assay on 786-0 renal, 70.6%; with COLO 205 colon it was 49.1%.

`Oc1ccc2ccccc2c1CN1CCOCC1`: the growth in the assay on NCI-H23 lung was 104%; with NCI-H226 lung, 105%; in the assay with NCI-H322M lung, 112%; in the assay on HOP-62 NSCLC it was 122%; with NCI-H460 lung, 115%; in the assay on HOP-92 NSCLC, 102%. In addition, the results for the growth with NCI-H522 lung, in the assay with A549/ATCC NSCLC and with 786-0 renal were 110%, 99.7% and 109%, respectively.

Consider `N=C(N)c1nn(C2OC(CO)C(O)C2O)c2nc[nH]c(=O)c12` (stereo not drawn), for which the growth with NCI-H23 lung was -34.1% (active); in the assay with NCI-H226 lung it was 13.5%; in the assay on NCI-H322M lung it was 6.64% (active); in the assay on HOP-62 NSCLC it was -12% (active); with NCI-H460 lung, 2.95% (active); in the assay with HOP-92 NSCLC, -23.5% (active). For the same molecule, the growth was 11.5% in the assay on NCI-H522 lung, 19.1% with A549/ATCC NSCLC and -2.36% (active) in the assay with 786-0 renal.

On to `CN(C(=S)S(=O)(=O)C12CC3CC(CC(C3)C1)C2)c1ccccc1`, for which the growth with NCI-H23 lung is 97.5%; in the assay with NCI-H226 lung it was 93.3%; in the assay with NCI-H322M lung, 114%; with HOP-62 NSCLC, 116%; with NCI-H460 lung, 110%; with HOP-92 NSCLC it was 71.2%. Also, the growth in the assay with NCI-H522 lung is 46.1%; in the assay on A549/ATCC NSCLC, 95.1%; in the assay with 786-0 renal, 89.8%.

`CC(C)Sc1ncnc2nc[nH]c12`: the growth is 114% with NCI-H23 lung; 102% in the assay with NCI-H226 lung; 122% with NCI-H322M lung; 105% in the assay with HOP-62 NSCLC; 99.4% with NCI-H460 lung; 91.7% in the assay on HOP-92 NSCLC. The growth was 109% with NCI-H522 lung, 91.6% in the assay with A549/ATCC NSCLC and 101% with 786-0 renal.
